# Measurements taken from PubChem BioAssay (NCATS).
# Inconclusive results are not listed. Values without a mark were called inactive. The source made the active and inactive calls. Calls come from the whole dose curve; as a rule, active = well fitted cell-killing curve with a large enough effect; inconclusive = small, poorly fitted or top-dose-only effect; inactive = no such curve, though single readings can be large or run the other way.
# Experiment: qHTS of pediatric cancer cell lines to identify multiple opportunities for drug repurposing: Confirmatory screen for Rh41 cells (AID 1347123);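 note: 48 h compound exposure; nearly all actives have a fitted effect of over 60% in size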;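 for activity change, negative = cytotoxic: plate controls were DMSO for no effect and bortezomib for full effect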
# Settings: Rh41 rhabdomyosarcoma cells, viability/cytotoxicity qHTS; series mostly up to 45.9 µM; activity change, negative = cytotoxic: at the top concentration
# Method in brief: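 Viability after 48 h compound treatment at 37C, 500-1,000 cells/well, read as ATP luminescence with CellTiter-Glo. Primary screens used 11-point (MIPE, 0.78 nM-46 µM) or 8-point (NPC, 0.59 nM-46 µM) final concentrations; follow-up screens used 11-point dilutions.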
# Potency is the fitted concentration of half-maximal effect.
SMILES,"activity change, negative = cytotoxic [%]",Potency
O=NN(CCCl)C(=O)NCCCl,0.818,
COc1cccc2cc(-c3nc(C4CCC(C(=O)O)CC4)n4ncnc(N)c34)[nH]c12 (stereo not drawn),,2.08 µM (active)
Nc1nc2c(ncn2COCCO)c(=O)[nH]1,-1.66,
CCN(CC)CCCC(C)Nc1ccnc2cc(Cl)ccc12 (stereo not drawn),-14,
CCCS(=O)(=O)Nc1ccc(F)c(C(=O)c2c[nH]c3ncc(-c4ccc(Cl)cc4)cc23)c1F,,13.1 µM (active)
COCC(=O)NCC=Cc1ccc2ncnc(Nc3ccc(Oc4ccc(C)nc4)c(C)c3)c2c1,,18.5 µM (active)
COc1cc2nccc(Oc3ccc(NC(=O)NC4CC4)c(Cl)c3)c2cc1C(N)=O,,5.85 µM (active)
NCCCC(N)(C(=O)O)C(F)F (stereo not drawn),5.73,
CCC(C)n1ncn(-c2ccc(N3CCN(c4ccc(OC[C@H]5CO[C@](Cn6cncn6)(c6ccc(Cl)cc6Cl)O5)cc4)CC3)cc2)c1=O (stereo partly drawn),,11.7 µM (active)
CN1CCN(CCCN2c3ccccc3Sc3ccc(C(F)(F)F)cc32)CC1,,14.7 µM (active)
COc1ccc(-c2oc3cc(OC)ccc3c2C(=O)c2ccc(C#N)cc2)cc1,-23.2,
Nc1nc2ccc(OC(F)(F)F)cc2s1,-0.314,
Cc1c(CN2CCN(C(=O)C(C)C)CC2)sc2c(N3CCOCC3)nc(-c3cnc(N)nc3)nc12,,0.414 µM (active)
Cn1cnc2c(F)c(Nc3ccc(Br)cc3Cl)c(C(=O)NOCCO)cc21,-10.5,
COc1ccc(-c2ccc3c(N4CCOCC4)nc(N4C[C@@H](C)O[C@@H](C)C4)nc3n2)cc1CO,,0.657 µM (active)
Oc1cccc(-c2nc(N3CCOCC3)c3oc4ncccc4c3n2)c1,,0.522 µM (active)
CNCc1ccc(-c2[nH]c3cc(F)cc4c3c2CCNC4=O)cc1,,16.5 µM (active)
COc1ccc(-c2ccc3c(N4CCOC[C@H]4C)nc(N4CCOC[C@H]4C)nc3n2)cc1CO,,0.233 µM (active)
CO[C@@H]1[C@H](N(C)C(=O)c2ccccc2)C[C@H]2O[C@]1(C)n1c3ccccc3c3c4c(c5c6ccccc6n2c5c31)C(=O)NC4,0,
Cc1c(C)c2c(c(C)c1O)CCC(C)(COc1ccc(CC3SC(=O)NC3=O)cc1)O2 (stereo not drawn),19.1,
C#Cc1cccc(Nc2ncnc3cc(OCCOC)c(OCCOC)cc23)c1,,9.27 µM (active)
NC(N)=NC(=O)c1nc(Cl)c(N)nc1N,1.78,
Cc1cn[nH]c1,12.7,
Cc1oncc1C(=O)Nc1ccc(C(F)(F)F)cc1,-1.58,
NC(=O)c1ccc(I)c([N+](=O)[O-])c1,,43.7 µM (active)
Nc1nc2[nH]cc(CCc3ccc(C(=O)N[C@@H](CCC(=O)O)C(=O)O)cc3)c2c(=O)[nH]1,-8.35,
C[C@]1(c2nc3c(C(N)=O)cccc3[nH]2)CCCN1,-0.829,
O=C(c1cc(Cc2n[nH]c(=O)c3ccccc23)ccc1F)N1CCN(C(=O)C2CC2)CC1,,9.27 µM (active)
